What all share (assay): DAPPL (digital affinity profiling via proximity ligation, sequencing); 10 mM Tris-HCl pH 7.5, 50 mM NaCl, 1 mM DTT, 4% glycerol, room temperature, 30 min; GST-TFs on glutathione beads, 16-mer random dsDNA library, 0.1% formaldehyde crosslink after washing; high values mean tight binding
What all share (settings): protein: recombinant; tags: N-terminal GST; dsDNA, one strand shown

The target in assay [1] is T1, ERF (Homo sapiens, UniProt P50548 1-548).
T1 sequence: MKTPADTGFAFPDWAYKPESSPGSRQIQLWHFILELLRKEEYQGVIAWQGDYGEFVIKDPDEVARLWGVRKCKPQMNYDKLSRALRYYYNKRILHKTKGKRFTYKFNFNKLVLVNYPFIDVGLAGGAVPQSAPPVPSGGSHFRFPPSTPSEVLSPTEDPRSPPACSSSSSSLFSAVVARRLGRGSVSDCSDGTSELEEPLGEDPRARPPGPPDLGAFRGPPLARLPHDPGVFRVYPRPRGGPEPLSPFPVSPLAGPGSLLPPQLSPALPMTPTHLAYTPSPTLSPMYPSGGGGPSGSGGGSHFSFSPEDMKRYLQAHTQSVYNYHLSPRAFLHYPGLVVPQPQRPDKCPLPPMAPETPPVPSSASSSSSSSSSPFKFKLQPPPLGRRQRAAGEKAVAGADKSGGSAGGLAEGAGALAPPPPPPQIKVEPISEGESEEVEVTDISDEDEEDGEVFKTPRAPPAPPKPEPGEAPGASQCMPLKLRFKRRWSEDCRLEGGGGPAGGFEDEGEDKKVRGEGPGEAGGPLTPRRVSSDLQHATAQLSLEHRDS
A digest of the protocol:
(§1)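 Yeast served to express human transcription factors as GST fusions, which were then captured on glutathione beads and labelled with DNA barcodes. Pooled with a tag-only sample, they were incubated with 200 nmole of a 16-mer random double-stranded DNA library for 30 min at room temperature in Tris/NaCl/DTT/glycerol buffer, washed, crosslinked with 0.1% formaldehyde, ligated by proximity, amplified by PCR and sequenced. Dividing each hexamer's read frequency for a factor by its frequency for the tag-only sample gives the binding signal.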

Assay [2] deals with T2, ETV3L (Homo sapiens, UniProt Q6ZN32 1-361).
T2 sequence: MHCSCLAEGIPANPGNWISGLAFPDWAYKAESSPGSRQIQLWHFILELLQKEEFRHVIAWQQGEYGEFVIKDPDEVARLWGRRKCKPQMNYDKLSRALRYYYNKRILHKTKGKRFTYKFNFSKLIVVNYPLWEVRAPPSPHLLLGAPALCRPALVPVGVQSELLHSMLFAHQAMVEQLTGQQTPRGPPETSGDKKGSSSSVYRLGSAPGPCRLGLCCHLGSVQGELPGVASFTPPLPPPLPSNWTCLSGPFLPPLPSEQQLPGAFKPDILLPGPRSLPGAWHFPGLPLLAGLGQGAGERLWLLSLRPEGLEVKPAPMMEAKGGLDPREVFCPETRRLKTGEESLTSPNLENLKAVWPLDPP
A digest of the protocol: as §1

Assay [3] has as its target T3, ETS2 (Homo sapiens, UniProt P15036 1-469).
T3 sequence: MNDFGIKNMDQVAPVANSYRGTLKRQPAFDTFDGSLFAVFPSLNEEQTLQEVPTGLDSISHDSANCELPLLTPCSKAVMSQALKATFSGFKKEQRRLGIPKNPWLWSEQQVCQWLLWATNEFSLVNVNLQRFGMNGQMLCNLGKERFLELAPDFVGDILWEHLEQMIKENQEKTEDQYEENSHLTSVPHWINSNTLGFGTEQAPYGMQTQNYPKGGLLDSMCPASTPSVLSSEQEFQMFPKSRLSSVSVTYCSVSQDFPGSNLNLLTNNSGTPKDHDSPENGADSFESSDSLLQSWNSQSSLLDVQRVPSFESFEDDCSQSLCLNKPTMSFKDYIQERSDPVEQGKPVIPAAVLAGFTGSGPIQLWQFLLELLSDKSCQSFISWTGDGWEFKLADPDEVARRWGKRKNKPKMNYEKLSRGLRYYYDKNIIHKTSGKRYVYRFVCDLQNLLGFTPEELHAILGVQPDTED
A digest of the protocol:
as §1

The target in assay [4] is T4, SPDEF (Homo sapiens, UniProt O95238 1-335).
T4 sequence: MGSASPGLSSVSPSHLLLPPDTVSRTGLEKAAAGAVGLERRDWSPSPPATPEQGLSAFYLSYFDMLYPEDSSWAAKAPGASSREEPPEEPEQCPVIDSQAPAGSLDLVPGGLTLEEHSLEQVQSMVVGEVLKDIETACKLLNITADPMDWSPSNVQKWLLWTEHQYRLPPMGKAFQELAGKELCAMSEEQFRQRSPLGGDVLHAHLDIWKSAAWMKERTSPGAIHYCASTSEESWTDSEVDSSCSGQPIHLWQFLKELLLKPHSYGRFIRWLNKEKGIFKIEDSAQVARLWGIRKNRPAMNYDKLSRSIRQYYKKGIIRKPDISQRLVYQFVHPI
The method in brief: as §1

The target in assay [5] is T5, ETV7 (Homo sapiens, UniProt Q9Y603 1-341).
T5 sequence: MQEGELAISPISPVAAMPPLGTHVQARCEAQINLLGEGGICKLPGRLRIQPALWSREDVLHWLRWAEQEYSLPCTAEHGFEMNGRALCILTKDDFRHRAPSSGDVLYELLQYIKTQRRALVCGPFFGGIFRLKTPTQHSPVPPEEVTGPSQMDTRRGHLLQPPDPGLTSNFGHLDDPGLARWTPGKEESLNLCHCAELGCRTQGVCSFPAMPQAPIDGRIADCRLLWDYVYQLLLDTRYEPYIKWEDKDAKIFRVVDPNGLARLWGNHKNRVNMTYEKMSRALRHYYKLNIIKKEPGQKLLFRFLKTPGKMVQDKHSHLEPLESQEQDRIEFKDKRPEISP
A digest of the protocol:
as §1

In assay [6] the target is T6, ELF5 (Homo sapiens, UniProt Q9UKW6-2 1-255).
T6 sequence: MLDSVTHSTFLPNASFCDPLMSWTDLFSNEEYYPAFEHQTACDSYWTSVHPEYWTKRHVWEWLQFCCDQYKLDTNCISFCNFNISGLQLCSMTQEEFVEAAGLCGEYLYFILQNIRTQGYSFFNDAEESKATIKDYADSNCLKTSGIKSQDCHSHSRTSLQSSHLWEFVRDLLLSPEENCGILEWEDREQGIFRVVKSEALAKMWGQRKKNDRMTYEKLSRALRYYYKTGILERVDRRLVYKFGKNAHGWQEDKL
A digest of the protocol: as §1

The target in assay [7] is T7, ETV3 (Homo sapiens, UniProt P41162-2 1-143).
T7 sequence: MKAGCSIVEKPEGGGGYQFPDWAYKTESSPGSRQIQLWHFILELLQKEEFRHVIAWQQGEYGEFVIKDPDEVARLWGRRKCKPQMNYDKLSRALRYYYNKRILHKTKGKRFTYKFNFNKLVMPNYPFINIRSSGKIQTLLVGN
The method in brief:
as §1

Assay [8] concerns the target ETV6 (Homo sapiens, UniProt P41212 1-452). The method in brief:
as §1

Chain of ETV6 (P41212 whole entry): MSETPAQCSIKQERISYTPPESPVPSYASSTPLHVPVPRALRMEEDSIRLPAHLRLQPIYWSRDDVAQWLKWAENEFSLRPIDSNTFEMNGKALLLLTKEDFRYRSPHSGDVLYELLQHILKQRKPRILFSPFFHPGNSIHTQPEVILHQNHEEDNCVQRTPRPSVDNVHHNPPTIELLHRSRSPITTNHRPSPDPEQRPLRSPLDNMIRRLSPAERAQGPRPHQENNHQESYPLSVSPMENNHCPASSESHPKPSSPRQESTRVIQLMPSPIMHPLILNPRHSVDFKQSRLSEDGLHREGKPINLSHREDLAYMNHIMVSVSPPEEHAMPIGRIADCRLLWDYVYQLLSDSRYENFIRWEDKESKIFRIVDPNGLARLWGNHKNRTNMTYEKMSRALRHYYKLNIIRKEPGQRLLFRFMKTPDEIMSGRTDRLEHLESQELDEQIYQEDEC

With CATGGT, the binding signal was 1.24 fold enrichment (6-mer frequency, TF over GST control) in assay [1]; 1.27 fold enrichment (6-mer frequency, TF over GST control) in assay [2]; 1.25 fold enrichment (6-mer frequency, TF over GST control) in assay [3]; 1.13 fold enrichment (6-mer frequency, TF over GST control) in assay [4]; 1.16 fold enrichment (6-mer frequency, TF over GST control) in assay [5]; 1.16 fold enrichment (6-mer frequency, TF over GST control) in assay [6]. Further, the binding signal was 1.25 fold enrichment (6-mer frequency, TF over GST control) in assay [7] and 1.2 fold enrichment (6-mer frequency, TF over GST control) in assay [8].

In the case of TAGCAT, the binding signal is 1.09 fold enrichment (6-mer frequency, TF over GST control) in assay [1]; 1.14 fold enrichment (6-mer frequency, TF over GST control) in assay [2]; 1.11 fold enrichment (6-mer frequency, TF over GST control) in assay [3]; 1.21 fold enrichment (6-mer frequency, TF over GST control) in assay [4]; 1.11 fold enrichment (6-mer frequency, TF over GST control) in assay [5]; 1.01 fold enrichment (6-mer frequency, TF over GST control) in assay [6]. The binding signal in assay [7] is 1.16 fold enrichment (6-mer frequency, TF over GST control); in assay [8] it was 1.15 fold enrichment (6-mer frequency, TF over GST control).

Turning to ACAGGA, the binding signal is 1.03 fold enrichment (6-mer frequency, TF over GST control) in assay [1]; 1.11 fold enrichment (6-mer frequency, TF over GST control) in assay [2]; 1.16 fold enrichment (6-mer frequency, TF over GST control) in assay [3]; 1.37 fold enrichment (6-mer frequency, TF over GST control) in assay [4]; 1.11 fold enrichment (6-mer frequency, TF over GST control) in assay [5]; 1.28 fold enrichment (6-mer frequency, TF over GST control) in assay [6]. Further, the binding signal in assay [7] was 1.15 fold enrichment (6-mer frequency, TF over GST control); in assay [8] it was 1.19 fold enrichment (6-mer frequency, TF over GST control).

Consider AAGCGC, for which the binding signal in assay [1] is 1.1 fold enrichment (6-mer frequency, TF over GST control); in assay [2], 1.13 fold enrichment (6-mer frequency, TF over GST control); in assay [3], 1.22 fold enrichment (6-mer frequency, TF over GST control); in assay [4], 1.03 fold enrichment (6-mer frequency, TF over GST control); in assay [5], 1.11 fold enrichment (6-mer frequency, TF over GST control); in assay [6] it was 1.13 fold enrichment (6-mer frequency, TF over GST control). Moreover, the binding signal was 1.29 fold enrichment (6-mer frequency, TF over GST control) in assay [7] and 1.15 fold enrichment (6-mer frequency, TF over GST control) in assay [8].

Turning to CCAATG, the binding signal in assay [1] is 1.03 fold enrichment (6-mer frequency, TF over GST control); in assay [2], 1.11 fold enrichment (6-mer frequency, TF over GST control); in assay [3], 1.08 fold enrichment (6-mer frequency, TF over GST control); in assay [4] it was 1.02 fold enrichment (6-mer frequency, TF over GST control); in assay [5], 1.1 fold enrichment (6-mer frequency, TF over GST control); in assay [6], 1.05 fold enrichment (6-mer frequency, TF over GST control). Besides, the binding signal in assay [7] is 1.15 fold enrichment (6-mer frequency, TF over GST control); in assay [8] it was 1.14 fold enrichment (6-mer frequency, TF over GST control).

Take TGGCAA: the binding signal was 1.21 fold enrichment (6-mer frequency, TF over GST control) in assay [1]; 1.23 fold enrichment (6-mer frequency, TF over GST control) in assay [2]; 1.14 fold enrichment (6-mer frequency, TF over GST control) in assay [3]; 1 fold enrichment (6-mer frequency, TF over GST control) in assay [4]; 1.16 fold enrichment (6-mer frequency, TF over GST control) in assay [5]; 1.16 fold enrichment (6-mer frequency, TF over GST control) in assay [6]. The binding signal in assay [7] was 1.12 fold enrichment (6-mer frequency, TF over GST control); in assay [8], 1.28 fold enrichment (6-mer frequency, TF over GST control).

With CAGCTT, the binding signal in assay [1] was 1.28 fold enrichment (6-mer frequency, TF over GST control); in assay [2], 1.2 fold enrichment (6-mer frequency, TF over GST control); in assay [3] it was 1.21 fold enrichment (6-mer frequency, TF over GST control); in assay [4] it was 1.24 fold enrichment (6-mer frequency, TF over GST control); in assay [5], 1.15 fold enrichment (6-mer frequency, TF over GST control); in assay [6], 1.11 fold enrichment (6-mer frequency, TF over GST control). In addition, the binding signal is 1.21 fold enrichment (6-mer frequency, TF over GST control) in assay [7] and 1.11 fold enrichment (6-mer frequency, TF over GST control) in assay [8].

Regarding TTCCTC, the binding signal was 2.13 fold enrichment (6-mer frequency, TF over GST control) in assay [1]; 2.21 fold enrichment (6-mer frequency, TF over GST control) in assay [2]; 2.22 fold enrichment (6-mer frequency, TF over GST control) in assay [3]; 1.96 fold enrichment (6-mer frequency, TF over GST control) in assay [4]; 1.96 fold enrichment (6-mer frequency, TF over GST control) in assay [5]; 3.84 fold enrichment (6-mer frequency, TF over GST control) in assay [6]. Further, the binding signal in assay [7] was 2.38 fold enrichment (6-mer frequency, TF over GST control); in assay [8], 2.48 fold enrichment (6-mer frequency, TF over GST control).

For the origin of these results see article PMC7862700, “An all-to-all approach to the identification of sequence-specific readers for epigenetic DNA modifications on cytosine”.
